# Test results: PubChem BioAssay AID540254 (Southern Research Specialized Biocontainment Screening …, 2011)
# Fewer than 10 of roughly 1,800 compounds were called active. These entries were drawn from the full list. Results with a measured potency or affinity are listed apart. A number with no mark means an inactive call. How the calls were made is not given here.
# Assay: antiviral activity against H1N1 influenza, dose response, cell-based, strain KY180 (AID 540254)
# Conditions: H1N1 KY180 influenza antiviral cell-based screen; series mostly up to 40 µM; inhibition: at the top concentration
row,SMILES,inhibition [%]
1,O=C(Nc1nc(-c2ccccn2)cs1)C1COc2ccccc2O1 (configuration not stated),-1.68
2,CC(=O)N/N=C(\C)c1cccc(NC(=O)c2cccs2)c1,0
3,O=C(Nc1nc2c(s1)CCCC2)C1COc2ccccc2O1 (configuration not stated),-1.12
4,Cn1c(=O)c2[nH]c(NN=Cc3ccc(Br)cc3)nc2n(C)c1=O,-1.47
5,COc1ccc(C(=O)NC(=S)NNC(=O)c2cnccn2)cc1OC,0.25
6,COC(=O)c1ccccc1NC1=C/C(=N\S(=O)(=O)c2ccc(C(=O)O)cc2)c2ccccc2C1=O,-2.51
7,CCNC(=S)NNC(=O)c1ccccn1,1.27
8,O=c1c2ccccc2ncn1Cc1ccco1,0.5
9,Oc1c(CN2CCCCC2)ccc2cccnc12,-2.01
10,COCc1cc(C)nc(SCC(=O)Nc2ccc3c(c2)n(C)c(=O)n3C)c1C#N,-0.56
11,Nc1ccccc1C(=O)NCc1ccc(Cl)cc1,-1.27
12,Nc1nc(SCc2ccc([N+](=O)[O-])cc2)nc2nc3c(cc12)CCCC3,1.97
13,CCN(CC)CCNc1nc2cc(OC)c(OC)cc2c2nc(-c3ccccc3)nn12,-5.15
14,Cc1cc(N(C)N)nc(NC(=O)NS(=O)(=O)c2ccccc2Cl)n1,-0.5
15,Cn1cc(S(=O)(=O)Nc2ccc(Br)cc2F)c(=O)n(C)c1=O,1.97
16,O=C(NCC1CCCO1)C(=O)N/N=C/c1cc(Cl)ccc1O (configuration not stated),1.27
17,O=C(NCCCN1CCOCC1)C(=O)N/N=C/c1ccccc1O,0
18,Cc1ccc(OCCn2c(C3CC(=O)N(Cc4ccccc4)C3)nc3ccccc32)cc1 (configuration not stated),-2.51
19,CCOC(=O)c1cnc(-n2[nH]c(C)c(Cc3ccccc3)c2=O)[nH]c1=O,0.56
20,Cc1ccc(C(c2nnnn2Cc2cccs2)N2CCN(Cc3ccc4c(c3)OCO4)CC2)cc1 (configuration not stated),-2.95
21,COc1cc(/C=C2\SC(c3ccccc3)=NC2=O)cc(Cl)c1O,0.56
22,COC(=O)C1CCN(C(=O)Cc2ccc(C)cc2)CC1,0.5
23,COc1ccc(Cc2nnc(N/N=C/c3ccc(O)cc3)[nH]c2=O)cc1OC,-1.51

row,SMILES,inhibition [%]
1,CC1CC(=O)N(C)c2ccc([N+](=O)[O-])cc2N1 (configuration not stated),1.12
2,O=C(c1cc2ccccc2o1)N1CCCCCC1,2.01
3,COc1cc(OC)cc(C(=O)NC(=S)NNC(=O)c2cnccn2)c1,-1.68
4,CC1CCCC(C)N1c1nnc(NC(=O)Cn2c(=O)oc3ccccc32)s1 (configuration not stated),-1.97
5,Fc1ccc(-[n+]2nc(Nc3ccccc3)sc2-c2c(Cl)cccc2Cl)cc1,-2.01
6,CC1NC(=O)NC1CCCCCC(=O)Nc1ccc(F)cc1 (configuration not stated),1.57
7,CCc1nnc(SCC(=O)N2CCc3ccccc32)n1CC,2.46
8,O=C(CNCc1ccccn1)Nc1cc(S(=O)(=O)N2CCCCC2)ccc1Cl,0
9,Cc1nc2sccn2c(=O)c1S(=O)(=O)N1CCN(c2ccc(F)cc2)CC1,4.25
10,O=C1NC(c2ccccn2)Nc2sc3c(c21)CCC3 (configuration not stated),-1.47
11,COc1cccc(/C=N/NC(=O)CCCC(=O)NC2CCCCC2)c1,1.47
12,CCOC(=O)Cn1c(=O)oc2cc(S(=O)(=O)NCc3ccccn3)ccc21,-0.67
13,COc1cccc(C2c3c(oc4ccc(Cl)cc4c3=O)C(=O)N2c2cc(C)on2)c1OC (configuration not stated),-1.57
14,CC(/C=N/NC(=O)c1ccc(Cn2cc([N+](=O)[O-])cn2)o1)=C\c1ccccc1,1.97
15,CCOc1ccc(C(=O)NCCn2cc(SCC(=O)Nc3cc(C)on3)c3ccccc32)cc1,0.56
16,O=C(N/N=C/c1ccc([N+](=O)[O-])cc1)c1ccccc1OCc1ccccc1,-1.01
17,CC(=O)Cc1nsc(NC(=O)c2ccc(-c3cc(C(F)(F)F)ccc3Cl)o2)n1,-0.56
18,CCCCC(=O)NC(c1ccc(N(C)C)cc1)c1ccc2cccnc2c1O (configuration not stated),0
19,CC(C)COC(=O)c1ccc2c(c1O)C(=O)c1ccccc1C2=O,-1.12
20,CCOC(=O)CCSCC(=O)Nc1nnc(C)s1,1.27
21,O=C(CSc1ccccc1)Nc1nnc(/C=C/c2ccccc2)s1,0.25
22,COc1ccc(C(CNC(=O)CN2C(=O)NC3(CCCC3)C2=O)N(C)C)cc1 (configuration not stated),4.02
23,COc1ccc(C(=O)COC(=O)CN2CC(=O)Oc3ccccc32)cc1Br,-1.97

row,SMILES,inhibition [%]
1,O=C(NC1CCCC1)C(c1cccnc1)N(C(=O)c1csnn1)c1ccccc1Cl (configuration not stated),0.22
2,CCOC(=O)C1=C(C)N(C)C(C)=C(C(=O)OCC)C1c1ccncc1,13.2
3,O=[N+]([O-])c1ccc(CSc2ccc(-c3ccccn3)nn2)cc1,-1.01
4,O=C(NN=C1CCCCCC1)c1cccs1,2.53
5,CCOC(=O)C1CCN(c2c(NC3CCCCCCC3)c(=O)c2=O)CC1,-1.12
6,CC(C)C(=O)N(c1cc2sc(=O)oc2c2ccccc12)S(=O)(=O)c1cccs1,-1.27
7,CN1C(=O)/C(=C\c2cc(N=Nc3ccccc3)ccc2O)SC1=S,-0.25
8,CCCC(=O)OC(C(=O)Nc1cc(C(F)(F)F)ccc1Cl)c1ccccc1 (configuration not stated),0
9,Cc1ccccc1-c1nc(CN2CCC(C(=O)N3CCC(C(N)=O)CC3)CC2)c(C)o1,7.38
10,O=C(O)c1ccc(-n2nnnc2Oc2cccc3cccnc23)cc1,1.51
11,Cc1ccc(NC(=O)C2CCCN(c3ncccn3)C2)cc1F (configuration not stated),-0.5
12,CN(C)S(=O)(=O)c1cccc(NC(=O)CNCc2ccccn2)c1,1.97
13,COc1ccc(C)cc1NC(=O)CSc1ccc(-c2ccccn2)nn1,-1.27
14,COc1ccc(N2CCN(CCCNS(=O)(=O)c3ccc4c(c3)oc(=O)n4C)CC2)cc1,1.27
15,COc1ccc(N2CCN(CCCNC(=O)c3cc4sccc4n3C)CC2)cc1,0
16,COc1ccc(N2CCN(C(=O)c3cccc(Cn4cc(Cl)cn4)c3)CC2)cc1,-2.53
17,COc1ccccc1-c1c(C)nn2c(N3CCN(Cc4ccccc4)CC3)cc(C)nc12,-5.59
18,Cc1ccc(C)c(N=Nc2nc3ccccc3n2C)c1,-0.25
19,NS(=O)(=O)c1ccc(NC(=O)Nc2ccc3c(c2)OCO3)cc1,0
20,COc1ccc(/C=N\NC(=O)c2cc(O)c(O)c(O)c2)cc1COc1ccc(C(=O)OCC(C)C)cc1,-1.01
21,Cc1ccc(-c2csc(NC(=O)c3cccc(N4C(=O)CCC4=O)c3)n2)o1,-0.25
22,Cc1cc2cc(CNC(=O)c3ccc(S(=O)(=O)N4CCCC4)cc3)ccc2n1C,1.97
23,Cc1cc(C)c(NN=c2c(=O)c3ccccc3c2=O)c(C)c1,-0.56

row,SMILES,inhibition [%]
1,COCc1cc(=O)[nH]c(Nc2nc3ccc(C)cc3o2)n1,-2.53
2,O=C(CCCN1C(=O)c2ccccc2C1=O)Nc1sc2c(c1C(=O)NCc1ccco1)CCC2,0.56
3,Cc1ccc(-c2nc3ncccn3c2Nc2ccc3c(c2)OCO3)o1,9.17
4,O=[N+]([O-])c1cc(/C=N/N/C(=N/c2ccccn2)c2ccccn2)ccc1O,0
5,O=[N+]([O-])c1cc2no[n+]([O-])c2cc1N1CCCCC1,-1.97
6,CCOc1ccc(C(=O)N/N=C/c2cccc3cccnc23)cc1,-4.25
7,Cc1nc2ccc(S(=O)(=O)Nc3cccc(-c4nc5cccnc5s4)c3C)cc2s1,0
8,COc1cc(C2CC(=O)Oc3c(C(CCN4CCCC(C)C4)c4ccc(N(C)C)cc4)c(OC)cc(OC)c32)cc(OC)c1OC (configuration not stated),-2.46
9,CCOc1cc2c(cc1OCC)-n1cccc1C(c1ccc(C(C)C)cc1)NC2 (configuration not stated),0
10,CSc1cccc(NC(=S)N(CCN(C)C)C(C)c2ccccn2)c1 (configuration not stated),29
11,Cc1ccccc1NC(=S)N(CCN(C)C)C(C)c1ccccn1 (configuration not stated),6.16
12,O=C(Cn1cc(SCc2ccc(Cl)cc2)c2ccccc21)N1CCOCC1,0
13,O=C1C(NS(=O)(=O)c2ccc(Br)cc2)=C(N2CCCCC2)C(=O)c2ccccc21,-2.53
14,CCN(CC)C(=O)CCc1nc2sc3c(c2c(=O)[nH]1)CCCC3,0
15,O=C(CN1CCN(Cc2cccc(Cl)c2)C1=O)NCc1ccccn1,2.46
16,Cc1ccc(Cl)c(NC(=O)COC(=O)CNS(=O)(=O)/C=C/c2ccccc2)c1Cl,1.27
17,CC(C)C(=O)N(c1ccc2oc(=O)sc2c1)S(=O)(=O)c1ccccc1,-1.01
18,CC(=NNC(=S)N1CCC1)c1ccccn1,-2.46
19,COc1ccccc1C(CCNCc1ccc(N(C)C)cc1)c1ccc(OC(C)C)cc1 (configuration not stated),-1.27
20,CSC1=NC(C)(C)CC2(C)Nc3ccccc3N12 (configuration not stated),11.4
21,Cc1cccn2cc(CCNS(=O)(=O)c3ccc4c(c3)OCCO4)nc12,-1.27
22,Cc1cc(C(=O)N/N=C/c2cc([N+](=O)[O-])ccc2O)c2ccccc2n1,-1.01
23,CC(C)(C)c1nnc(N/N=C/c2cc(Br)ccc2O)n(N)c1=O,0
